A short description of assay [1]: qHTS for Inhibitors of the Functional Ribonucleoprotein Complex (vRNP) of Lassa (LASV) Arenavirus: LASV Primary Screen - GLuc reporter signal (AID 1347082; calls by dose curve; tested in HEK293 reporter line; also: nearly all actives have a fitted effect of over 60% in size; also: potency is read from the fitted curve at half-maximal effect; as to activity change, negative = inhibition: % is scaled to controls: 0 for no effect and ±100 for the full control effect). Background: Quantitative high-throughput screening tests each substance at several concentrations.
Assay [2] can be described thus: qHTS for Inhibitors of the Functional Ribonucleoprotein Complex (vRNP) of Lymphocytic Choriomeningitis Arenaviruses (LCMV): Viability assay - alamar blue signal for LCMV Primary Screen (AID 1347085; calls by dose curve; tested in HEK293 reporter line; also: nearly all actives have a fitted effect of over 80% in size; also: potency is read from the fitted curve at half-maximal effect).
In assay [3] the target is Nucleoprotein (Lymphocytic choriomeningitis virus (strain Armstrong)) (UniProt P09992). The assay is described as follows: qHTS for Inhibitors of the Functional Ribonucleoprotein Complex (vRNP) of Lymphocytic Choriomeningitis Arenaviruses (LCMV): LCMV Primary Screen - GLuc reporter signal (AID 1347086). Also: nearly all actives have a fitted effect of over 70% in size. Also: potency is read from the fitted curve at half-maximal effect.
Assay [4] in a line: Confirmatory qHTS to identify inhibitors of SARS-CoV-2 cell entry (AID 1645844). Also: potency is read from the fitted curve at half-maximal effect; nearly all actives have a fitted effect of over 45% in size. An outline of the steps: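 HEK293-ACE2, overnight seeding; cpd 1 h, 37C/5% CO2; + SARS-CoV-2-S MLV PP (Wuhan-Hu-1, ΔC19); 48 h; Bright-Glo luminescence. Data normalised to S PP and bald PP wells.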
Assay [5] is described as follows: Cytotoxicity counterscreen for inhibitors of SARS-CoV-2 cell entry (AID 1645845). Also: nearly all actives have a fitted effect of over 50% in size. Also: potency is read from the fitted curve at half-maximal effect. The method, boiled down: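 Counterscreen run in the same HEK293-ACE2 line as the pseudotyped-particle entry assay, without particles. Viability after 48 h at 37 C was read as ATP luminescence, scaled between cell-containing and cell-free wells.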
(The purpose of a counterscreen is to sort out artefacts and off-target activity.)

Assay [6] is described as follows: Primary qHTS to identify inhibitors of SARS-CoV-2 cell entry (AID 1645846). Also: nearly all actives have a fitted effect of over 45% in size. Also: potency is read from the fitted curve at half-maximal effect. To be noted: activity change, negative = inhibition: at 57.1 µM (top of the series) unless noted. An outline of the steps: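 Using luciferase-reporting pseudoviruses carrying Wuhan-Hu-1 spike, the screen tracks entry into stably ACE2-expressing cells over 48 hr. Activity is expressed relative to spike particles versus particles lacking any fusion protein.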

Assay [7] can be described thus: Confirmatory qHTS for activators (rescue) of SARS-CoV-2 Cytopathic Effect (CPE) (AID 1508606). Also: nearly all actives have a fitted effect of over 70% in size. Also: potency is read from the fitted curve at half-maximal effect.
Assay [8] deals with Alpha-galactosidase (Coffea arabica) (UniProt Q42656). The assay is described as follows: Counterscreen for Glucocerebrosidase Inhibitors: qHTS Assay for Coffee Bean alpha-Galactosidase at pH 5.9 (AID 998; active = well fitted curve in the direction sought with a large enough effect; an effect the other way counts as inactive or inconclusive;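 also: plate controls were uninhibited enzyme for no effect and no-enzyme basal signal for full effect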). An outline of the steps:
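Enzyme 2 nM + cpd (0.7 nM–77 uM titration) + 4-MU-alpha-Gal 80 uM, pH 5.9 citrate/Tween-20, RT 20 min, NaOH/glycine stop pH 10, fluor 365/440. Normalized to no-enzyme and full-activity controls; Hill-fit AC50.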

Assay [9] in a line: Validation screen for inhibitors of Lassa infection (AID 463096). Also: % is scaled to controls: 0 for no effect and ±100 for the full control effect.
Assay [10] in a line: Inducers of the Endoplasmic Reticulum Stress Response (ERSR) in human glioma: Validation (AID 504836; active = well fitted curve in the direction sought with a large enough effect; an effect the other way counts as inactive or inconclusive; also: 0% is about no effect). An outline of the steps: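 Stably transfected U87-MG glioma cells carrying a GRP78-based luciferase sensor; 16 h compound incubation. Luminescence end-point read 10 min after Bright-Glo addition at room temperature.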
Assay [11] concerns the target Peroxisome proliferator-activated receptor delta (Homo sapiens) (UniProt Q03181). The assay is described as follows: qHTS assay for small molecule agonists of peroxisome proliferator-activated receptor delta signaling (AID 588534).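 Also: 0% = DMSO basal wells and 100% = positive control agonist at 10 µM.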 The method, boiled down:
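EC50 and efficacy values derive from Hill fits of a concentration series in a beta-lactamase reporter cell assay. Exposure is 18 hrs at 37 C, with CCF4 fluorescence as the readout.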

Assay [12] in a line: Primary qHTS for inhibitors of SARS-S pseudo-typed particle cell entry (AID 1479145). Also: nearly all actives have a fitted effect of over 45% in size.
The nature of assay [13]: Primary qHTS for Huh7 cytotoxicity: counterscreen for inhibitors of MERS-S pseudotyped particle cell entry (AID 1479147). Also: % is scaled to controls: 0 for no effect and ±100 for the full control effect. The note with it: outcome: dose series up to 57.1 µM unless noted.
Assay [14] can be described thus: Primary qHTS for Vero E6 cytotoxicity: counterscreen for inhibitors of SARS-S pseudo-typed particle cell entry (AID 1479150). Also: % is scaled to controls: 0 for no effect and ±100 for the full control effect. To be noted: outcome: dose series up to 57.1 µM unless noted.
Assay [15] is described as follows: Confirmatory qHTS for VERO E6 Cytotoxicity Assay: Counterscreen for SARS-CoV-2 CPE Assay (AID 1508605). Also: potency is read from the fitted curve at half-maximal effect; nearly all actives have a fitted effect of over 60% in size.

The structures appear in SMILES notation. Inconclusive results are not listed. Active and inactive are the calls of the source. Unless noted, calls follow the shape of the full dose curve.

Sequence of Nucleoprotein (Lymphocytic choriomeningitis virus (strain Armstrong)) (P09992 whole entry, looked up): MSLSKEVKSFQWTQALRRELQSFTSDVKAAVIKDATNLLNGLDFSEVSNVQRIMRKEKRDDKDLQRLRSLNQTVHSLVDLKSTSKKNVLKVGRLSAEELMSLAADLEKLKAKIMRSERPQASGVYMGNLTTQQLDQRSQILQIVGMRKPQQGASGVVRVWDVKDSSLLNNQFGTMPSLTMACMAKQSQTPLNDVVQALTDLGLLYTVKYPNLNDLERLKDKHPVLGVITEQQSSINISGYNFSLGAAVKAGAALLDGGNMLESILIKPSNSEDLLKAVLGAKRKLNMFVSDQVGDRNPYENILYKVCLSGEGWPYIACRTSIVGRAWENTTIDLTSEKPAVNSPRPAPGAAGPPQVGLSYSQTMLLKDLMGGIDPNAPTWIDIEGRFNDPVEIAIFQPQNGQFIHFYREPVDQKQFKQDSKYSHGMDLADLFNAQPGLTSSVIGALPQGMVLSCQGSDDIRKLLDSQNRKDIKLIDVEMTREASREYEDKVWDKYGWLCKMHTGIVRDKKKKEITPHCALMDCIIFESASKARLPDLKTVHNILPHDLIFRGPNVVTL
Sequence of Alpha-galactosidase (Coffea arabica) (Q42656 whole entry, looked up): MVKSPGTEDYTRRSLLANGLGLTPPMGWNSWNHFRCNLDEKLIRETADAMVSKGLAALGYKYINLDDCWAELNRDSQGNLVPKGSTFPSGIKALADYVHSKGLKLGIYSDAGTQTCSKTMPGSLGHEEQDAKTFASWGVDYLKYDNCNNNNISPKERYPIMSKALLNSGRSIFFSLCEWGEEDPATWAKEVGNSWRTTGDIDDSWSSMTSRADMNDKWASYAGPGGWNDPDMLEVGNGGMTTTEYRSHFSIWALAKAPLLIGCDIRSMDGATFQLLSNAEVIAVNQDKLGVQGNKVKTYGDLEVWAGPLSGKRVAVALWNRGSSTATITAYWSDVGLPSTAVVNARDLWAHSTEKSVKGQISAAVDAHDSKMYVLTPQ
Sequence of Peroxisome proliferator-activated receptor delta (Homo sapiens) (Q03181 whole entry, looked up): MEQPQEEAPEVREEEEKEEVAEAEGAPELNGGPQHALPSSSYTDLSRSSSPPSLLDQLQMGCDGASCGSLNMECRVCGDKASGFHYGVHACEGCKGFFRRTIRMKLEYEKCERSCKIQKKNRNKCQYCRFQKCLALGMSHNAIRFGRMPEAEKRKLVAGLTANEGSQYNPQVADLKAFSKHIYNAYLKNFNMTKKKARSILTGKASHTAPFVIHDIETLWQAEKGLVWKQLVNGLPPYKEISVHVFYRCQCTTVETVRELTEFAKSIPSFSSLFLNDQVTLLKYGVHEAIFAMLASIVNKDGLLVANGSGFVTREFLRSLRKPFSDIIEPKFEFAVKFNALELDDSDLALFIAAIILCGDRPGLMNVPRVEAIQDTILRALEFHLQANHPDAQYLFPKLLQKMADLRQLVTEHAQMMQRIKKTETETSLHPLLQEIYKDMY

Consider `O=C(O)C1(Cc2cccc(Nc3nccs3)n2)CCC(Oc2cccc(Cl)c2F)CC1` (stereo not drawn), for which the Potency entry in assay [1], in assay [2], in assay [3] and in assay [5] was “inactive” throughout. Also, in assay [4], the Potency was 10.8 µM (active).
On to `Nc1nc(F)nc2c1ncn2[C@@H]1O[C@H](COP(=O)(O)O)[C@@H](O)[C@H]1O`, for which the Potency result in [1], in [2] and in assay [3] was “inactive” throughout.
Turning to `C[C@@H]1C(=O)O[C@H]2[C@H](O)[C@@]34[C@H]5CC(C(C)(C)C)[C@]36[C@H](OC(=O)[C@H]6O)O[C@]4(C(=O)O5)[C@@]12O` (stereo partly drawn), the Potency result in assay [1], in [2] and in assay [3] was “inactive” throughout.
For the compound `CC1(C)CCC[C@@]2(C)C1CC[C@@](C)(O)[C@@H]2CC[C@@](C)(O)C1CO1` (stereo partly drawn), the Potency result in assay [1], in assay [2] and in assay [3] was “inactive” in each case.
On to `COc1cc2c(Nc3ccc(NC(=O)c4ccccc4)cc3)ncnc2cc1OCCCN1CCOCC1`, for which the Potency result in assay [1], in [2] and in assay [3] was “inactive” in each case. For the same compound, the Potency in assay [5] is 31.6 µM (active); in assay [6], 7.94 µM (active).
`COC1C(O)C(C)OC(OC2CCC3(C=O)C(CCC4C3CCC3(C)C(C5=CC(=O)OC5)CCC43O)C2)C1O` (stereo not drawn): the Potency entry in assay [1], in [2] and in assay [3] was “inactive” throughout.
With `COc1cc(C(C)C)c2c(c1)S(=O)(=O)N(COc1cc(=O)n3cccc(OCCN4CCCCC4)c3n1)C2=O`, the Potency entry in assay [1], in [2], in assay [3] and in assay [5] was “inactive” throughout. For the same compound, the activity change, negative = inhibition in assay [6] is -36.9%.
With `COc1cc2c(Nc3ccc(Cl)c(Cl)c3F)ncnc2cc1OCC1C[C@@H]2CN(C)C[C@H]2C1`, the values for the Potency in assay [1], in assay [2] and in assay [3] were 8.63 µM (active), 1.93 µM (active) and 2.43 µM (active), respectively.
As for `CN(C)CC[C@H](CSc1ccccc1)Nc1ccc(S(=O)(=O)NC(=O)c2ccc(N3CCN(Cc4ccccc4-c4ccc(Cl)cc4)CC3)cc2)cc1[N+](=O)[O-]`, the Potency result in assay [1], in [2], in assay [3] and in assay [5] was “inactive” each time. Moreover, the activity change, negative = inhibition in [6] is 1.37%.
Turning to `C[C@H](NC(=O)C(C#N)=Cc1cccc(Br)n1)c1ccccc1`, the Potency entry in [1], in assay [2] and in [3] was “inactive” in each case.
Take `CCN(CCO)CCCOc1ccc2c(Nc3cc(CC(=O)Nc4cccc(F)c4)[nH]n3)ncnc2c1`: the Potency entry in assay [1], in assay [2], in [3] and in [5] was “inactive” in each case. For the same compound, in [4], the Potency was 0.681 µM (active). The activity change, negative = inhibition in assay [6] was -58.3%.
On to `Cc1nc(NC(=O)N2CCC[C@@H]2C(N)=O)sc1-c1csc(C(C)(C)C)n1`, for which the Potency result in assay [1], in assay [2] and in assay [3] was “inactive” each time.
`COc1cc2c(cc1OC)[C@@H]1Cc3ccc(OC)c(OC)c3CN1CC2`: the Potency entry in assay [1], in assay [2] and in assay [3] was “inactive” each time.
For the compound `COc1ccc(-c2oc3cc(OC)c(O)c(OC)c3c(=O)c2OC)cc1O`, the Potency result in assay [1], in assay [2] and in [3] was “inactive” throughout.
Take `Clc1cc(Cl)cc(CNc2ncncc2-c2ccc3c(c2)OCO3)c1`: the Potency result in assay [1], in [2], in assay [3] and in assay [5] was “inactive” each time.
On to `Cn1cc(-c2ccncc2)c(-c2ccc(OCc3ccc4ccccc4n3)cc2)n1`, for which the Potency in [1] and in assay [3] was 21.7 µM (active) throughout. In addition, the Potency entry in assay [2] and in [7] was “inactive” in each case.
Turning to `C[C@]12CC[C@@H]3c4ccc(O)cc4CC[C@H]3[C@@H]1CC[C@@H]2O`, the result in assay [8], in assay [10], in [13] and in assay [14] was inactive. In addition, the Potency result in [9], in [11], in assay [1], in [2], in [3] and in [12] was “inactive” in each case.
For `CCS(=O)(=O)N1CC(CC#N)(n2cc(-c3ncnc4[nH]ccc34)cn2)C1`, the Potency entry in [1], in assay [2] and in assay [3] was “inactive” each time.
For `Cn1c(=O)c(Oc2ccc(F)cc2F)cc2cnc(NC3CCOCC3)nc21`, the Potency entry in assay [1], in assay [2], in assay [3], in assay [5] and in assay [6] was “inactive” in each case.
Turning to `C=CCc1ccc(O)c(-c2ccc(O)c(CC=C)c2)c1`, the Potency entry in assay [1], in assay [2] and in assay [3] was “inactive” throughout.
Consider `NS(=O)(=O)c1ccc(Nc2nc(OCC3CCCCC3)c3[nH]cnc3n2)cc1`, for which the Potency result in [1], in assay [2], in [3] and in assay [5] was “inactive” each time.
Consider `C=C1CCC2C(C)(C)[C@H](O)CC[C@@]2(C)[C@@H]1COc1cc(=O)oc2ccccc12` (stereo partly drawn), for which the Potency entry in assay [1], in [2] and in assay [3] was “inactive” in each case.
Take `COc1cc(O)c2c(=O)c(-c3ccc(O[C@@H]4O[C@H](CO)[C@@H](O)[C@H](O)[C@H]4O)cc3)coc2c1`: the Potency result in [1], in assay [2] and in assay [3] was “inactive” in each case.
In the case of `O=c1[nH]nc(OCCCc2ccc(Cl)cc2)c(NCc2cccnc2)c1Br`, the Potency result in assay [1], in assay [2], in assay [3] and in [5] was “inactive” each time. Further, the activity change, negative = inhibition in [6] is -25.1%.
In the case of `Nc1ncn([C@@H]2O[C@H](CO)[C@@H](O)[C@@H]2O)c(=O)n1`, the Potency result in assay [1], in assay [2] and in [3] was “inactive” each time.
As to `CN(Cc1nc2c(N)nc(N)nc2[nH]c1=O)c1ccc(C(=O)NC(CCC(=O)O)C(=O)O)cc1` (stereo not drawn), the Potency result in assay [1], in assay [2] and in assay [3] was “inactive” throughout.
`Cc1cccc(Nc2nc(-c3ccncc3)cs2)c1`: the Potency entry in [1], in assay [2] and in assay [3] was “inactive” throughout. Also, the Potency in assay [15] is 10 µM (active); in [7] it was 0.794 µM (active); in assay [4] it was 4.29 µM (active); in [6], 10 µM (active).
For `Nc1ncnc2c1nc(Br)n2C1OC2COP(=O)(O)O[C@@H]2C1O` (stereo partly drawn), the Potency result in assay [1], in assay [2] and in assay [3] was “inactive” in each case.
Regarding `CC(C)n1cnc2c(NCCc3ccc(O)cc3)nc(-c3csc4ccccc34)nc21`, the Potency entry in assay [1], in [2], in [3] and in [5] was “inactive” throughout. Further, the activity change, negative = inhibition in assay [6] was -45.8%.
Take `N[C@H](CSC(c1ccccc1)(c1ccccc1)c1ccccc1)C(=O)O`: the Potency entry in assay [1], in [2], in [3] and in assay [5] was “inactive” throughout. Also, the activity change, negative = inhibition in assay [6] is -15.9%.
As to `Nc1ncnc2c1nc(Cl)n2[C@@H]1O[C@H](CO)[C@@H](O)[C@@H]1O`, the Potency entry in [1], in assay [2], in assay [3] and in assay [5] was “inactive” each time.
With `CC/C=C\[C@H](O)[C@H](O)C1=C(C)C(=O)[C@]2(O1)C(=O)N[C@@](OC)(C(=O)c1ccccc1)C2O` (stereo partly drawn), the Potency result in assay [1], in [2] and in assay [3] was “inactive” in each case.
With `CC=CC(C)=CC(C)C(=O)CC(O)CC1CC(=O)NC(=O)C1` (stereo not drawn), the Potency result in assay [1], in assay [2] and in assay [3] was “inactive” throughout.
Regarding `C[C@]12CC[C@@H]3c4ccc(O)cc4CC[C@H]3[C@H]1[C@@H](O)[C@@H](O)[C@H]2O`, the Potency result in [1], in assay [2], in [3], in assay [5] and in assay [6] was “inactive” throughout.

These data come from PubChem BioAssay (NCATS).
